Whole data set: some 3,200 compounds, median “TSA(without NAD+) / Primary screening (TSA) / delta Tm (K)” near -0.07, cut for the highest 2% near 0.37. For the sample, the highest values were picked, then their nearest neighbours and some compounds at random.
biological target: NAD-dependent deacetylase Sirtuin 1 (human, UniProt Q96EB6); assay: primary screen, delta tm; design: single well (n = 1); settings: 10 µM
Summary of the method: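 Thermal shift of Sirtuin 1 measured without NAD+, compound at 10 µM (n = 1); value is ΔTm, with hits defined as ΔTm > 0.45 K or < −1.5 K. Hits retested at 5, 10, 20 µM (n = 4) and counterscreened on bovine carbonic anhydrase and ABL1 SH2 domain.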

Sequence of NAD-dependent deacetylase Sirtuin 1 (Q96EB6 2-747 limits assumed): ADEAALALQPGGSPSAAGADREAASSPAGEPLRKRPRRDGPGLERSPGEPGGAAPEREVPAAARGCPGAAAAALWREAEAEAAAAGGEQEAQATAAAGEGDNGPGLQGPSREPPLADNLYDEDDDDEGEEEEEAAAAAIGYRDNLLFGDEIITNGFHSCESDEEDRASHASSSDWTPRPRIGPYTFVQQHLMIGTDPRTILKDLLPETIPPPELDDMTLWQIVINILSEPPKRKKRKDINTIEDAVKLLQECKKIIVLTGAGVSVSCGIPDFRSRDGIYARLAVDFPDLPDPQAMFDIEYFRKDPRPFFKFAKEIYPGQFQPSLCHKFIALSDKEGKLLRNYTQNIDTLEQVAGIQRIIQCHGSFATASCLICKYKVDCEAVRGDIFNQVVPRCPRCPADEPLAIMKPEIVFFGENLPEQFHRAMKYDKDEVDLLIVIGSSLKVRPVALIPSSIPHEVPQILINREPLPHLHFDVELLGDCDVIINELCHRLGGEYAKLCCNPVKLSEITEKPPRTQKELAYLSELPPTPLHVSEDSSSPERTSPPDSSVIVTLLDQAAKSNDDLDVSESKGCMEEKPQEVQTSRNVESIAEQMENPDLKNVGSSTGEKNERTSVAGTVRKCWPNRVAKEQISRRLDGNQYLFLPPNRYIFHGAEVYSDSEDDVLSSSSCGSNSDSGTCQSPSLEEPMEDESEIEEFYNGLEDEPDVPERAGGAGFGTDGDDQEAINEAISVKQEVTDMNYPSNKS

Row | SMILES | TSA(without NAD+) / Primary screening (TSA) / delta Tm (K)
1 | Cc1nnc(CNC(=O)c2cc(-c3ccccc3)nc3c(C(N)=O)ncn23)s1 | -0.04 K
2 | COc1ccc(NC(=O)c2ccc(NC(=O)COC(=O)C34CC5CC(CC(Br)(C5)C3)C4)cc2)cc1 | 1.08 K
3 | COc1cccc(C2C(C(=O)c3ccc(Cl)cc3)=C(O)C(=O)N2CCCN2CCOCC2)c1 (centres unmarked) | -0.12 K
4 | O=C(CC12CC3CC(CC(C3)C1)C2)NCC(=O)Nc1ccc(Sc2nc3ccccc3[nH]2)cc1 | 0.18 K
5 | CN(c1ccccc1)S(=O)(=O)c1cccc(NC(=O)CNc2cccc3ccccc23)c1 | 0.17 K
6 | NC(=O)c1cccc(CN2CCCC2c2ccsc2)c1 (centres unmarked) | -0.08 K
7 | CN1CCCN(c2ccc(NC(=O)NCCCNC(=O)c3cccc(O)c3)cc2F)CC1 | 0.02 K
8 | COc1ccc(N(C)S(=O)(=O)c2cccc(C(=O)Nc3ccc4c(C)cc(=O)oc4c3)c2)cc1 | -0.13 K
9 | CC(C)(C)c1ccccc1NC(=O)c1ccc(S(=O)(=O)N2CCCC2)cc1 | -0.07 K
10 | COC(=O)c1cc(-c2csc(NC(=O)c3cccc(NC(=O)c4cnoc4C)c3)n2)c[nH]1 | 0.46 K
11 | Cc1nc(COc2ccc(C(=O)Nc3ccc(S(=O)(=O)Nc4cccc(F)c4)cc3)cc2)cs1 | 0.09 K
12 | O=c1cc(CSc2nnc(Nc3ccccc3)s2)c2ccc(O)cc2o1 | 0.38 K
13 | NC(=O)C1CCN(c2ncnc3sc4c(c23)CCC4)CC1 | -0.21 K
14 | CCC(N)C(N)=O (centres unmarked) | -0.22 K
15 | NC(=O)C1CCN(c2ncnc3sc4c(c23)CCCC4)CC1 | 0.28 K
16 | O=c1cc(CSc2nnc(-c3ccccc3)o2)c2cc3c(cc2o1)CCC3 | -0.18 K
17 | CCOc1cc(/C=N/NC(=O)c2cc3c(s2)CCCC3)ccc1OCC(=O)Nc1cccc(C(F)(F)F)c1 | 5.11 K
18 | CC(CN1CCOCC1)NC(=O)C(Cc1ccccc1)n1cnnn1 (centres unmarked) | -0.23 K
19 | COc1ccc2[nH]cc(C3CCN(C(=O)c4coc(C)c4)CC3)c2c1 | -0.03 K
20 | O=C(NC(=S)Nc1ccc(-c2nc3ccccc3[nH]2)cc1)C12CC3CC(CC(C3)C1)C2 | 0.58 K
21 | COc1ccc(N(C)S(=O)(=O)c2cccc(C(=O)Nc3ccc4ccccc4c3)c2)cc1 | 0.82 K
22 | CCCNC(=O)Nc1ccc(OC)cc1 | -0.12 K

Row | SMILES | TSA(without NAD+) / Primary screening (TSA) / delta Tm (K)
23 | Cc1ccc(N(C)S(=O)(=O)c2cccc(C(=O)Nc3ccccc3C(F)(F)F)c2)cc1 | -0.13 K
24 | Cc1noc(C)c1CC(=O)OCc1cn(-c2ccccc2)nc1-c1ccc(Cl)cc1 | 0.22 K
25 | O=C(NN/C=C1/C(=O)N(c2cccc(C(F)(F)F)c2)C(=O)c2ccccc21)c1cccc(S(=O)(=O)Nc2ccccc2Cl)c1 | 1.45 K
26 | CCN(CC)CCNC(=O)c1ccc(NC(=O)CC2CCCC2)cc1 | 0.07 K
27 | NCC(N)C1CCC1 (centres unmarked) | -0.31 K
28 | O=C(Nc1ccc(Oc2ncccn2)cc1)c1ccc(S(=O)(=O)Nc2ccc(F)cc2)cc1 | -0.11 K
29 | NC(=O)c1cc(NC(=O)CN2CC=C(c3ccc(O)cc3)CC2)cc(C(N)=O)c1 | 0.15 K
30 | CC(=O)Nc1ccc(NC(=O)c2cccc(C(N)=O)c2)cc1C | -0.07 K
31 | CC(C)OC(=O)CC(Nc1ccc2nnnn2n1)c1ccccc1 (centres unmarked) | -0.07 K
32 | NC(=O)c1cccc(NC(=O)c2cc3c(s2)-c2ccccc2CC3)c1 | 1.03 K
33 | CC(=O)N1Cc2ccccc2CC1C(=O)NC1CCOc2ccccc21 (centres unmarked) | -0.13 K
34 | CCCOc1ccc(C(=O)C2=C(O)C(=O)N(CCCN3CCOCC3)C2c2ccccc2F)cc1 (centres unmarked) | -0.27 K
35 | Cc1ccc(NC(=O)C(OC(=O)C23CC4CC(CC(O)(C4)C2)C3)c2ccccc2)c([N+](=O)[O-])c1 (centres unmarked) | 0.07 K
36 | CC1CCC(NN)CC1 (centres unmarked) | -0.08 K
37 | O=C1/C(=C/c2cccc(Br)c2)Oc2cc(O)ccc21 | 0.19 K
38 | NS(=O)(=O)c1ccc(C(=O)Nc2ccc3c(c2)-c2ccccc2C3)cc1 | 0.23 K
39 | COc1ccc(NC(=O)c2cccc(S(=O)(=O)N(C)c3ccc(OC)cc3)c2)cc1 | 0.03 K
40 | CC(C)(C)c1ccc(OCC(=O)NNC(=O)c2cccnc2O)cc1 | 0.17 K
41 | Cc1ccc(-c2nn(-c3ccccc3)cc2C(=O)Nc2cccc(S(=O)(=O)N3CCOCC3)c2)cc1 | 0.07 K
42 | Cc1nc(N2CCN(c3cccc(C(F)(F)F)c3)CC2)c2c3c(sc2n1)CCC3 | 0.16 K
43 | Cc1ccc(OCC(O)Cn2c(C(F)(F)F)ccc(C(N)=O)c2=O)cc1 (centres unmarked) | -0.13 K
44 | Cc1sc2nc(CSc3ccccc3)nc(N3CCCC(C(N)=O)C3)c2c1C (centres unmarked) | -0.12 K

Reference: paper PMC6925144, “A prospective compound screening contest identified broader inhibitors for Sirtuin 1” (Scientific Reports, 2019)
